Our source for the outcome and AC50 values is PubChem BioAssay (EPA / NIEHS).

SMILES strings stand for the structures. Records with an inconclusive call do not appear. The source made the active and inactive calls. How the source made its calls, unless noted: active means hit-call score of the fitted dose curve at least 0.9, where 1 is the maximum; inactive means score below 0.9.

The nature of test [1]: ATG_PPRE_CIS: Attagene CIS-FACTORIAL HepG2 Assay for human Peroxisome Proliferator-activated Response Element (PPRE) (AID 2282958). As to conditions: HepG2 PPRE cis-element reporter, Attagene transcription factor profiling; actives raise or lower the signal. The essentials: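 Read-out: fluorescent reporter mRNA fragments resolved by capillary electrophoresis after RT-PCR. HepG2 cells carried transiently transfected PPRE-driven cis reporter constructs and were dosed for 24 h; gain or loss of signal fitted relative to DMSO.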

A short description of test [2]: ATG_RORE_CIS: Attagene CIS-FACTORIAL HepG2 Assay for human RAR-related Orphan Receptor Element (RORE) (AID 2282959). The conditions noted are these: HepG2 Attagene cis-factorial RORE reporter, mRNA; actives raise or lower the signal. A digest of the protocol: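 Readout: fluorescent reporter mRNA by RT-PCR plus capillary electrophoresis, 24 h after dosing transfected HepG2 cells. Endogenous transcription factor activity on a cis promoter element is measured. Gain or loss of signal fitted against DMSO.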

The nature of test [3]: ATG_Sox_CIS: Attagene CIS-FACTORIAL HepG2 Assay for human SRY-box transcription factor (SOX) (AID 2282960). The conditions noted are these: HepG2 Attagene cis-factorial SOX reporter, mRNA; actives raise or lower the signal. The essentials:
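Read-out: fluorescent RT-PCR products of SOX1-linked reporter transcripts resolved by capillary electrophoresis, fitted bidirectionally against DMSO. Transiently transfected HepG2 cells, 24 h after chemical exposure, endogenous transcription factor activity.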

For test [4], the target named is Transcription factor Sp1 (Homo sapiens) (UniProt P08047). The test is described as follows: ATG_Sp1_CIS: Attagene CIS-FACTORIAL HepG2 Assay for human Specificity Protein 1 (Sp1) (AID 2282961). The conditions noted are these: HepG2 Sp1 cis-reporter transcription, actives raise or lower the signal. The essentials: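 Read-out: fluorescence of 6-FAM-labeled, HpaI-digested RT-PCR products separated by capillary electrophoresis. HepG2 cells carried transfected cis-element reporter units and were exposed to chemicals for 24 h; gain or loss of signal fitted relative to DMSO.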

The nature of test [5]: ATG_SREBP_CIS: Attagene CIS-FACTORIAL HepG2 Assay for human Sterol Regulatory Element Binding (SREBP) (AID 2282962). The conditions noted are these: HepG2 Attagene cis-factorial SREBP reporter, mRNA; actives raise or lower the signal. A digest of the protocol: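 HepG2 cells transiently transfected with multiplexed cis-element reporter units report endogenous transcription factor activity. After 24 h of chemical exposure, reporter mRNA was quantified by RT-PCR, 6-FAM labelling, HpaI digestion and capillary electrophoresis; bidirectional fits used DMSO as baseline.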

A short description of test [6]: ATG_TA_CIS: Attagene CIS-FACTORIAL HepG2 Assay for human TA Basal Promoter (AID 2282964). The conditions noted are these: HepG2 Attagene CIS-factorial TA basal promoter reporter; actives raise or lower the signal. The essentials: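 Read-out: fluorescent reporter-transcript fragments resolved by capillary electrophoresis after RT-PCR and HpaI digestion. Source: HepG2 cells carrying transiently transfected multi-reporter cis constructs, treated 24 h. Endpoint fitted bidirectionally relative to DMSO.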

Test [7] is described as follows: ATG_TCF_b_cat_CIS: Attagene CIS-FACTORIAL HepG2 Assay for human T-Cell-Factor with beta-catenin (TCF/b-cat) (AID 2282965). The conditions noted are these: HepG2 TCF/beta-catenin cis-reporter transcription, actives raise or lower the signal. A digest of the protocol: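 HepG2, transient MRTU transfection, cis-element-driven reporters (endogenous TFs). 24 h compound exposure. Readout: reporter mRNA by RT-PCR + 6-FAM primer extension, HpaI digest, capillary electrophoresis. Gain/loss fit vs DMSO baseline.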

Test [8] is described as follows: ATG_TAL_CIS: Attagene CIS-FACTORIAL HepG2 Assay for human TAL Basal Promoter (AID 2282966).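 Further: background control endpoint measuring basal TAL promoter reporter mRNA not a specific factor.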 The conditions noted are these: HepG2 Attagene cis-factorial TAL promoter reporter; actives raise or lower the signal. The essentials: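 Fluorescence of labelled reporter cDNA fragments, resolved by capillary electrophoresis, gave the readout. Human HepG2 liver cells carried transiently transfected cis-element reporter units and were treated for 24 hours; activity was fitted bidirectionally against DMSO.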

Test [9] in a line: ATG_TGFb_CIS: Attagene CIS-FACTORIAL HepG2 Assay for human Transforming Growth Factor (TGF) (AID 2282967). As to conditions: HepG2 Attagene CIS TGFb reporter, mRNA transcription; actives raise or lower the signal. A digest of the protocol:
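Transient MRTU transfection of HepG2 (FuGene 6). Dose 24 h. TriZol RNA, oligo(dT) RT, PCR, 6-FAM primer extension, HpaI cut, CE. Bidirectional fit, DMSO = baseline.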

A short description of test [10]: ATG_VDRE_CIS: Attagene CIS-FACTORIAL HepG2 Assay for human Vitamin D Receptor Element (VDRE) (AID 2282968). As to conditions: HepG2 VDRE cis-reporter transcription, actives raise or lower the signal. The essentials: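 Cell-based multiplexed reporter format in human liver HepG2 cells, 24 h post-dose. Fluorescence from capillary electrophoresis of reporter cDNA gives the signal, with DMSO as negative control and baseline.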

The target in test [11] is X-box-binding protein 1 (Homo sapiens) (UniProt P17861). Description: ATG_Xbp1_CIS: Attagene CIS-FACTORIAL HepG2 Assay for human X-box Binding Protein 1 (XBP1) (AID 2282972). The conditions noted are these: HepG2 XBP1 cis-element reporter, Attagene multiplex; actives raise or lower the signal. The essentials: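 HepG2 cells transiently transfected with cis-regulated multiple reporter transcription units; endogenous transcription factor activity measured 24 hours after chemical dosing. Reporter mRNA quantified by RT-PCR, 6-FAM primer extension, HpaI digestion and capillary electrophoresis; bidirectional fitting versus DMSO.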

A short description of test [12]: ATG_M_19_TRANS: Attagene TRANS-FACTORIAL HepG2 Assay for M19 Transcription Factor (Internal Marker) (AID 2282974; active means hit-call score of the fitted dose curve at least 0.9, where 1 is the maximum). The conditions noted are these: HepG2 Attagene TRANS-FACTORIAL M19 internal marker reporter. The essentials:
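24 h chemical exposure of transiently transfected HepG2 (MRTU library). RNA → oligo(dT) RT → PCR → 6-FAM labelling → HpaI cut → CE fluorescence. Positive-direction fit vs DMSO baseline; background internal-marker readout.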

Test [13] in a line: ATG_PXRE_CIS: Attagene CIS-FACTORIAL HepG2 Assay for human Pregnane X Receptor Element (PXRE) (AID 2282957). The conditions noted are these: HepG2 Attagene CIS-FACTORIAL PXRE reporter, mRNA; actives raise or lower the signal. The essentials: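 Transfect HepG2 with MRTUs (cis promoter elements); dose chemical, incubate 24 h; isolate RNA, RT with oligo(dT), PCR, 6-FAM label, HpaI cut, CE. Gain/loss fit vs DMSO.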

Test [14] concerns the target Signal transducer and activator of transcription 3 (Homo sapiens) (UniProt P40763). Description: ATG_STAT3_CIS: Attagene CIS-FACTORIAL HepG2 Assay for human Signal Transducer and Activator of Transcription 3 (STAT3) (AID 2282963). As to conditions: HepG2, Attagene cis-factorial STAT3 reporter transcription; actives raise or lower the signal. A digest of the protocol: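 Values derive from bidirectional fits relative to DMSO of reporter mRNA levels, measured by RT-PCR with capillary electrophoresis, in HepG2 cells carrying transiently transfected cis-regulated reporter units and exposed 24 h.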

Test [15] deals with Nuclear receptor subfamily 1 group I member 3 (Homo sapiens) (UniProt Q14994). The test is described as follows: ATG_CAR_TRANS: Attagene TRANS-FACTORIAL HepG2 Assay for human Constitutive Androstane Receptor (CAR) (AID 2282969; active means hit-call score of the fitted dose curve at least 0.9, where 1 is the maximum;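 further: activators raise reporter mRNA above DMSO so AC50 marks induction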). The conditions noted are these: HepG2 Attagene TRANS-FACTORIAL CAR reporter. A digest of the protocol:
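HepG2 cells transiently transfected with GAL4-UAS reporter units; TRANS format reads activity of exogenous chimeric NR-Gal4 protein. After 24 h dosing, reporter mRNA quantified by RT-PCR, 6-FAM labelling and capillary electrophoresis; gain of signal fitted against DMSO.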

Test [16] concerns the target Estrogen receptor (Homo sapiens) (UniProt P03372). The test is described as follows: ATG_ERa_TRANS: Attagene TRANS-FACTORIAL HepG2 Assay for human Estrogen Receptor alpha (ERa) (AID 2282970; active means hit-call score of the fitted dose curve at least 0.9, where 1 is the maximum). The conditions noted are these: HepG2 Attagene TRANS ERa GAL4 reporter, mRNA. A digest of the protocol:
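Human liver HepG2, transient transfection of multiple GAL4-UAS reporter units; TRANS format (exogenous NR-Gal4 chimera). 24 h dosing. Readout: reporter mRNA, RT-PCR, 6-FAM primer extension, HpaI digest, capillary electrophoresis. Positive direction vs DMSO.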

Test [17] addresses Estrogen-related receptor gamma (Homo sapiens) (UniProt P62508). Description: ATG_ERRg_TRANS: Attagene TRANS-FACTORIAL HepG2 Assay for human Estrogen-Related Receptor gamma (ERRg) (AID 2282977; active means hit-call score of the fitted dose curve at least 0.9, where 1 is the maximum;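 further: hits increase reporter signal over DMSO so potencies reflect activators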). The conditions noted are these: HepG2 Attagene TRANS reporter, ERRg transactivation. A digest of the protocol:
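Transient HepG2 transfectants, 24 h compound exposure, GAL4-UAS reporter mRNA by RT-PCR/6-FAM labelling/capillary electrophoresis; positive direction vs DMSO.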

Sequence of Transcription factor Sp1 (Homo sapiens) (P08047 whole entry, looked up): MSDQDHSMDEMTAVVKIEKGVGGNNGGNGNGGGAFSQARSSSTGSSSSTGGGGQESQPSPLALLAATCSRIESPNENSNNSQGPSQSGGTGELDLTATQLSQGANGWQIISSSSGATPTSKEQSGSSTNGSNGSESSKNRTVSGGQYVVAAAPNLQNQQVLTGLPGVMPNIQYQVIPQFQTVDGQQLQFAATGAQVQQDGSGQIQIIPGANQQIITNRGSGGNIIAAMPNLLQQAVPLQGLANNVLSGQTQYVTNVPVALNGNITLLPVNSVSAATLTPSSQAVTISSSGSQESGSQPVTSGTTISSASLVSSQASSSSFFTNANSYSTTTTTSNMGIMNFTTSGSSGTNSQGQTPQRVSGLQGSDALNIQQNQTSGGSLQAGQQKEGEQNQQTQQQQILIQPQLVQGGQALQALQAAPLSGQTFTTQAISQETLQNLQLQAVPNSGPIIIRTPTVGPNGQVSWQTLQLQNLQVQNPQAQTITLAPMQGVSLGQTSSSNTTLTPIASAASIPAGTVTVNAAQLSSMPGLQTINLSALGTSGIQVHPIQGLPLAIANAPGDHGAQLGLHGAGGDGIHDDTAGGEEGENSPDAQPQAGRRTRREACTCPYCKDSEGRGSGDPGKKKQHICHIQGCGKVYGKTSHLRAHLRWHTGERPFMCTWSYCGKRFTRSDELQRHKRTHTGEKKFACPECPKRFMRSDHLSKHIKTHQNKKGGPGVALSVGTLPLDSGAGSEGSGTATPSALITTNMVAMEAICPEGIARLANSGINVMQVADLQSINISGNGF
Sequence of Signal transducer and activator of transcription 3 (Homo sapiens) (P40763 whole entry, looked up): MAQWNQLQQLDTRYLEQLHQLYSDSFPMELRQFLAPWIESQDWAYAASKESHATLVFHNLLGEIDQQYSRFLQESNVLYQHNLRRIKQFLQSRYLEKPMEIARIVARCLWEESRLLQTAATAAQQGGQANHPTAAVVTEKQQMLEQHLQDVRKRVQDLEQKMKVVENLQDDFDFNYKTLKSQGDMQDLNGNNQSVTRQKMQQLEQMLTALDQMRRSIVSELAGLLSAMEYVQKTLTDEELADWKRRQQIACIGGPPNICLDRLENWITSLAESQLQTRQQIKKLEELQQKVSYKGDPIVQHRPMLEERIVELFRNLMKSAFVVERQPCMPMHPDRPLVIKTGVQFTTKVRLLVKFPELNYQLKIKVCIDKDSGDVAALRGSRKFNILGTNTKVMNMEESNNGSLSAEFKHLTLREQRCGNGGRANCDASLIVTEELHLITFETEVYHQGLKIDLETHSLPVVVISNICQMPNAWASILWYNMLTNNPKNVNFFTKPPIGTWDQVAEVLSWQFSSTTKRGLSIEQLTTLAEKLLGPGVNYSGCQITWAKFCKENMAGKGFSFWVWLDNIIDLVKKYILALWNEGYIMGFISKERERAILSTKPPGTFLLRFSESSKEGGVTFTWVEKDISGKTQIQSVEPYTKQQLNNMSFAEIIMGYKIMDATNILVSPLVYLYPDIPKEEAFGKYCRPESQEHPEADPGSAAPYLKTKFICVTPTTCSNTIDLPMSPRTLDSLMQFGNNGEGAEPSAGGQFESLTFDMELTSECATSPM
Sequence of X-box-binding protein 1 (Homo sapiens) (P17861 whole entry, looked up): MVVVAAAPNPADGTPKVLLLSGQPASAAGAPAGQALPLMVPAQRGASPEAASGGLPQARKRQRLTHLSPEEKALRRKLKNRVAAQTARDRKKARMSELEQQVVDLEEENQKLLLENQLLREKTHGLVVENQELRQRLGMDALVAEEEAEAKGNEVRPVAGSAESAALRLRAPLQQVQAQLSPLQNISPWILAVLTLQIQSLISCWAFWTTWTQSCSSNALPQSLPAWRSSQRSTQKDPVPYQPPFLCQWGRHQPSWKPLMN
Sequence of Nuclear receptor subfamily 1 group I member 3 (Homo sapiens) (Q14994 whole entry, looked up, the tested form may be a part): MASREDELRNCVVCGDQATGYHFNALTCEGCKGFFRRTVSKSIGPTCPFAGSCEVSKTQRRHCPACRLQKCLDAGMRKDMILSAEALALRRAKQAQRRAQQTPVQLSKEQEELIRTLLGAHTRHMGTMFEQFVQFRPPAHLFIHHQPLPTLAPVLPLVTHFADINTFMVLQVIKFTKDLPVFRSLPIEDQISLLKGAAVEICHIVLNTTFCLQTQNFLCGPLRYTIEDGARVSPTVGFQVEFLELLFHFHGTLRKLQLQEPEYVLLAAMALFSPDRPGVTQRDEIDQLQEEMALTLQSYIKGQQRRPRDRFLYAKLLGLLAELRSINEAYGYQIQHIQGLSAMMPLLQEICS
Sequence of Estrogen receptor (Homo sapiens) (P03372 whole entry, looked up, the tested form may be a part): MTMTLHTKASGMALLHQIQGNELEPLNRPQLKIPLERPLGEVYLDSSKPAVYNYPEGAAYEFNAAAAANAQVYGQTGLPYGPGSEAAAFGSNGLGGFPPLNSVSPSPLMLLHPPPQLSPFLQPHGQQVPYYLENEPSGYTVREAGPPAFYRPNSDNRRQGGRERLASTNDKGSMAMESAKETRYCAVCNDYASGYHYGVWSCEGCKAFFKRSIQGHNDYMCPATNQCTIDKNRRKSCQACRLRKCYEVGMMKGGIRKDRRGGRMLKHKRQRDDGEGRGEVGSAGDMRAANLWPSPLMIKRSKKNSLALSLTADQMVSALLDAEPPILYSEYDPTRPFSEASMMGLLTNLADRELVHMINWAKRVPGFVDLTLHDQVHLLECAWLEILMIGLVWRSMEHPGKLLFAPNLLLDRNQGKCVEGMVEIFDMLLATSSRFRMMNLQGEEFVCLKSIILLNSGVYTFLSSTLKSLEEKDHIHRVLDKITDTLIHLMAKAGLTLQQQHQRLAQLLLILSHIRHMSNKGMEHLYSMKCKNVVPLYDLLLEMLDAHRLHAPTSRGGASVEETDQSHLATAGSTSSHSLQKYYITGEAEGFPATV
Sequence of Estrogen-related receptor gamma (Homo sapiens) (P62508 whole entry, looked up, the tested form may be a part): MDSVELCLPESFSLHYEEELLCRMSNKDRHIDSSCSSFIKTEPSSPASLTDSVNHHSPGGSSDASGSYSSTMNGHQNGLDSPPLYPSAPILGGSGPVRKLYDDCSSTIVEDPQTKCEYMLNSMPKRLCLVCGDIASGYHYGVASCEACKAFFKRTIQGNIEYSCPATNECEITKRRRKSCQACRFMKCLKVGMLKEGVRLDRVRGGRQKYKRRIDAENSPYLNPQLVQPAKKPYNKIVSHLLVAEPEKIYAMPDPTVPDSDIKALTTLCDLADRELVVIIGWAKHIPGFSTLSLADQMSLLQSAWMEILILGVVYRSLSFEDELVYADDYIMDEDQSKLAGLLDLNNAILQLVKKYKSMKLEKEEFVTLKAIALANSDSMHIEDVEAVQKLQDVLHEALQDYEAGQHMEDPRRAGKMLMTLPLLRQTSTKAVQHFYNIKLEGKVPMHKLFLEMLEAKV

For the compound `COCC(C)N` (configuration not stated), the outcome in test [1], in test [2], in [3], in test [4], in test [5] and in test [6] was inactive. For the same compound, the compound was called inactive in [7], in test [8], in [9], in [10], in test [11] and in test [12].
Take `CC(=O)[C@H]1[C@H](C#N)C[C@H]2[C@@H]3CC=C4C[C@@H](O)CC[C@]4(C)[C@H]3CC[C@@]21C`: the compound was called inactive in [13], in [1], in test [2], in [3], in test [4] and in [5]. The call in test [6], in test [8], in test [9], in test [10], in test [11] and in [12] was inactive.
For the compound `C=CCCCCCCCCC(=O)OCCCC`, the AC50 in [13] was 42.1 µM (active). Moreover, the compound was classed as inactive in test [1], in [2], in test [3], in [4], in [5] and in test [14]. In addition, the outcome in [6], in test [7], in [8], in test [9], in test [10] and in test [15] was inactive. The outcome in test [16], in [11] and in test [12] was inactive.
As for `NC(=O)C1CO1` (configuration not stated), the compound was called inactive in test [13], in test [1], in [2], in test [3], in [4] and in [5]. Besides, the compound was called inactive in test [14], in test [6], in test [7], in test [8], in test [9] and in test [10]. The compound was called inactive in [11] and in test [12].
Consider `COC=O`, for which the result in [13], in test [1], in [2], in test [3], in test [4] and in [5] was inactive. Besides, the outcome in test [14], in test [6], in test [7], in test [8], in test [9] and in [11] was inactive. Besides, the compound was called inactive in test [17].

As a reminder, the AC50 is the midpoint of the concentration-response curve, whichever way the signal moves.
